Source: PubChem
In the library only some 2.3% were active in any assay of this set; here they are far more common.
aSyn yeast inh – inhibitors of alpha-synuclein toxicity in yeast. Yeast expressing alpha-synuclein, growth rescue, BacTiter-Glo, 24 h. Potency, µM (top dose mostly 46.1 µM), for inactives: top-dose growth rescue (activation), hits mostly activators. 0.14% of 370,000 active. AID 652106; further: % of control where 0% means no effect; nearly all actives have a fitted effect of over 65% in size
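Screening used galactose-induced yeast with toxic alpha-synuclein levels, exposed to compound for 24 hr at 30 deg C. Cell growth, read with BacTiter-Glo luminescence, gave the measured signal.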
FUS yeast rescue – suppressors of FUS proteinopathy in yeast; S. cerevisiae FUS-expressing, growth rescue, OD600, 24 h; Potency, µM (highest dose often 76.6 µM), actives largely listed as activators; 0.24% of 390,000 active;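 further: plate controls were DMSO vehicle for no effect and reference control for full effect; nearly all actives have a fitted effect of over 55% in size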
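Restored growth of FUS-toxic S. cerevisiae, read as 600 nm absorbance after 24 h at 30C in galactose medium (starting OD 0.005). Controls CP55940 and DMSO.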
TDP-43 yeast inh – TDP-43 toxicity inhibition in yeast; TDP-43 expressing yeast growth rescue, BacTiter-Glo, 24 h; Potency, µM (titrated, usually from 46.1 µM), without a hit: top-dose growth rescue (activation), hits mostly activators; 1.8% of 410,000 active; AID 652104; further: % of control where 0% means no effect; nearly all actives have a fitted effect of over 50% in size
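Luminescence from BacTiter-Glo reports growth of TDP-43-expressing yeast after 24 hr at 30 deg C with compound. Cells were raffinose-pregrown to mid-log, then seeded in galactose medium at OD600=0.02.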
Chronic BCR inh – chronic active BCR signaling inhibition; ABC-DLBCL IkBa-CBG/CBR reporter, luminescence ratio, 4 h; 0.05% of 340,000 active; Potency, µM (doses to about 46.1 µM), inactives show at the highest dose activity change, negative = inhibition, actives largely listed as inhibitors; active means well fitted inhibition curve with a large enough effect in the signal ratio, with a control signal flat, not every such curve was filed as active; inconclusive means small, poorly fitted or top-dose-only effect, or effect the other way, or a change in a side signal; the % refers to the signal ratio;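 further: plate controls were basal doxycycline-induced cells for no effect and cells given 10 µM MG132 for full effect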
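Cell line TMD8 (human ABC DLBCL), stably expressing tet-inducible CBG68-IkBa fusion and CBR; IMDM/0.5% FBS; cpd up to 46 uM; dox induction, 4 h, 37C/5% CO2; dual luminescence; green/red ratio; MG132 control.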
Abeta rescue – restores growth of yeast expressing A-beta42 peptide; yeast expressing A-beta42, growth rescue, OD600, 48 h; response scale: 0% DMSO, 100% iron-clioquinol control; Potency, µM (top dose mostly 46.1 µM), hits mostly activators; 0.063% of 410,000 active; further: nearly all actives have a fitted effect of over 55% in size
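Growth rescue measured by 600 nm absorbance after 48 h yeast culture at 30 C with compound. Values normalized between DMSO and an equimolar ferric chloride plus clioquinol control.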
uPA surface inh – cell surface uPA generation inhibition; cell surface uPA generation assay, qHTS; Potency, µM (doses to about 38.3 µM), for inactives: at the top dose activity change, negative = inhibition, hits mostly inhibitors; 0.31% of 330,000 active; active means well fitted inhibition curve with a large enough effect; inconclusive means small, poorly fitted or top-dose-only effect; inactive means no such curve, though single readings can be large or run the other way; tested in mouse RAW 264.7 cells; further: on the % scale 0 is the no-effect control and ±100 the full control effect; nearly all actives have a fitted effect of over 55% in size
An asterisk follows results filed as active; ! = not active in a repeat. Unless noted, the call rests on the fitted dose curve; in most records, active means well fitted curve in the direction sought with a large enough effect; inconclusive means small, poorly fitted or top-dose-only effect, or another doubt; inactive means no such curve, though single readings can be large; an effect the other way counts as inactive or inconclusive. Potency means the concentration at half of the fitted maximal effect.

For Cc1nc2sccc2c(=O)n1-c1cccc(Cl)c1 the results were aSyn yeast inh 5.9%, FUS yeast rescue inactive, TDP-43 yeast inh -24.9%, Chronic BCR inh inconclusive, Abeta rescue inactive and uPA surface inh -0.7%.
For Cc1nc2ccc(NS(=O)(=O)c3c(F)cc(F)cc3Br)cc2s1 the results were aSyn yeast inh inconclusive, FUS yeast rescue inactive, TDP-43 yeast inh 15.8µM*, Chronic BCR inh -7.4%, Abeta rescue inactive and uPA surface inh 7.7%.
Screening COCCNC(=O)/C(C#N)=C/c1cccc(/C=C(\C#N)C(=O)NCCOC)c1 returned aSyn yeast inh 19.3%, FUS yeast rescue inactive, TDP-43 yeast inh inconclusive, Chronic BCR inh 14.6µM*, Abeta rescue inconclusive and uPA surface inh -17.5%.
`Cc1ccc(NS(=O)(=O)c2ccc(-c3csc(C)n3)s2)c(C)c1` gave aSyn yeast inh inconclusive, FUS yeast rescue inactive, TDP-43 yeast inh inconclusive, Chronic BCR inh 0.9%, Abeta rescue inactive and uPA surface inh 4.3%.
For C[C@@H]1CN([C@@H](C)CO)S(=O)(=O)c2ccc(Br)cc2O[C@H]1CN(C)Cc1ccncc1 the results were aSyn yeast inh 4.7%, FUS yeast rescue inactive, TDP-43 yeast inh 4.4% and Abeta rescue inactive.
`CCOc1ccc(CNC(=O)CCCn2nc(CC)n3c(cc4occc43)c2=O)cc1` gave aSyn yeast inh 4.1%, FUS yeast rescue inactive, TDP-43 yeast inh 22.5%, Chronic BCR inh inconclusive and uPA surface inh inconclusive.
Screening O=C(C1=C(O)C(=O)N(c2ncccn2)C1c1ccc(Cl)cc1)c1ccco1 (stereo unspecified) returned aSyn yeast inh 6.0%, FUS yeast rescue 31.6µM*, TDP-43 yeast inh -0.4%, Chronic BCR inh 9.9%, Abeta rescue inactive and uPA surface inh -4.7%.
O=C(Nc1nc(-c2ccccc2)cs1)C1CCCO1 (stereo unspecified) was read as aSyn yeast inh 13.4%, FUS yeast rescue inactive, TDP-43 yeast inh 0.8%, Chronic BCR inh inconclusive, Abeta rescue inactive and uPA surface inh -6.1%.
Screening CCOC(=O)C(=Cc1cc(=O)c(OC)co1)C(=O)OCC returned aSyn yeast inh 8.3%, FUS yeast rescue inactive, TDP-43 yeast inh 12.6µM*, Chronic BCR inh inconclusive, Abeta rescue inactive and uPA surface inh inconclusive.
`CC(C)Nc1nc(NC(C)C)nc(SCCOC(=O)Nc2ccc(Cl)cc2Cl)n1` gave aSyn yeast inh -6.2%, TDP-43 yeast inh 15.8µM*, Chronic BCR inh inconclusive, Abeta rescue inactive and uPA surface inh 7.3%.
`COc1ccccc1N(C(=O)CNC(=O)c1ccco1)C(C(=O)NC1CCCC1)c1ccco1` (stereo unspecified) gave aSyn yeast inh 4.0%, FUS yeast rescue inactive, TDP-43 yeast inh 8.7%, Chronic BCR inh 0.9%, Abeta rescue inactive and uPA surface inh -2.5%.
Screening CCn1c(=O)[nH]c2ccccc2c1=O returned aSyn yeast inh -2.8%, FUS yeast rescue inactive, TDP-43 yeast inh 9.1%, Chronic BCR inh -4.6%, Abeta rescue inactive and uPA surface inh 0.7%.
`O=C(COC(=O)c1ccccc1O)NCC1COc2ccccc2O1` (stereo unspecified) gave aSyn yeast inh 11.0%, TDP-43 yeast inh 16.2%, Chronic BCR inh 4.2%, Abeta rescue inactive and uPA surface inh 6.9%.
For O=C(C1COc2ccccc2O1)N1CCN(c2nc3c(F)cccc3s2)CC1 (stereo unspecified) the results were FUS yeast rescue inactive, TDP-43 yeast inh 10µM*, Chronic BCR inh -10.2% and Abeta rescue 12.6µM*.
Cc1[nH]nc(N=CC2=C(O)CC(C)(C)CC2=O)c1-c1ccc(Cl)cc1 was read as aSyn yeast inh inconclusive, FUS yeast rescue inactive, TDP-43 yeast inh 15.8µM*!, Chronic BCR inh 0.1%, Abeta rescue inactive and uPA surface inh -1.8%.
Screening Cc1cccc(-n2c(SCc3cc(=O)n4ccsc4n3)nc3ccccc32)c1 returned aSyn yeast inh 11.2%, FUS yeast rescue inactive, TDP-43 yeast inh 22.4µM*, Chronic BCR inh 20.1%, Abeta rescue inactive and uPA surface inh 5.3%.
`Cc1cc(C)c2nc(NNC(=O)c3ccc(S(=O)(=O)N4CCCCC4)cc3)sc2c1` gave aSyn yeast inh -0.8%, FUS yeast rescue inconclusive, TDP-43 yeast inh 6.31µM*, Chronic BCR inh -3.2%, Abeta rescue inactive and uPA surface inh inconclusive.
O=C(Nc1ccc(-c2csc(Nc3cccc(C(F)(F)F)c3)n2)cc1)c1ccccc1 was read as aSyn yeast inh -9.7%, FUS yeast rescue inactive, TDP-43 yeast inh 19.8%, Chronic BCR inh 1.6%, Abeta rescue inactive and uPA surface inh inconclusive.
COc1ccc(CCC(=O)Nc2ccc(N3CCOCC3)c(S(=O)(=O)Nc3ccc(OC)cc3)c2)cc1 was read as aSyn yeast inh -1.4%, FUS yeast rescue inactive, TDP-43 yeast inh -4.1%, Abeta rescue inactive and uPA surface inh -0.3%.
For Cc1ccc(-c2ccc(CCC(=O)O)n2NC(N)=S)cc1 the results were aSyn yeast inh 5.0%, FUS yeast rescue inactive, TDP-43 yeast inh 5.1%, Chronic BCR inh -4.7%, Abeta rescue inactive and uPA surface inh 5.7%.
`N#C/C(=C\c1ccc(O)c(O)c1)C(=O)NCCCc1ccccc1` gave aSyn yeast inh 12.7%, FUS yeast rescue inactive, TDP-43 yeast inh 23.5%, Chronic BCR inh inconclusive, Abeta rescue inactive and uPA surface inh 3.55µM*.
For CCOc1ccc(C2C=C(c3ccc(C)cc3)Nc3nnnn32)cc1 (stereo unspecified) the results were aSyn yeast inh -32.4%, FUS yeast rescue inconclusive, TDP-43 yeast inh 22.4µM*, Chronic BCR inh inconclusive, Abeta rescue inactive and uPA surface inh 2.2%.
Cc1ccc2c(c1)-c1c(cnn1CC(=O)N(Cc1ccco1)C1CCCCC1)CO2 was read as aSyn yeast inh 14.7%, FUS yeast rescue inactive, TDP-43 yeast inh 35.5µM*, Chronic BCR inh -20.3%, Abeta rescue inactive and uPA surface inh -25.2%.
For COc1ccc(-c2nc(CN3CCC(C(=O)NCc4ccc(F)cc4)CC3)c(C)o2)cc1OC the results were FUS yeast rescue inactive, TDP-43 yeast inh 1.7% and Abeta rescue inactive.
For O=C(CSc1ccc([N+](=O)[O-])cc1)OCC(=O)N1CCCC1=O the results were aSyn yeast inh -14.5%, FUS yeast rescue inactive, TDP-43 yeast inh 8.7%, Chronic BCR inh -7.1%, Abeta rescue inactive and uPA surface inh 11.3%.
COC1=C(Nc2ccccc2OC)C(=O)c2ccccc2C1=O was read as aSyn yeast inh -0.6%, FUS yeast rescue inactive, TDP-43 yeast inh 13.3%, Chronic BCR inh inconclusive, Abeta rescue inactive and uPA surface inh 3.9%.
